Read-out in assay [1]: Tissue Factor, F3 (gene 2152)
The assay can be described thus: BSK_CASM3C_TissueFactor: BioMAP Diversity Plus: CASM3C Assay for Tissue Factor Biomarker Activity (AID 2283052).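 Further: cell surface tissue factor protein level read by ELISA.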 Conditions: primary human coronary artery smooth muscle cells; actives raise or lower the signal.

Read-out in assay [2]: Interferon-gamma inducible Protein 10 (IP10), CXCL10 (gene 3627)
The assay can be described thus: BSK_hDFCGF_IP10: BioMAP Diversity Plus: hDFCGF Assay for Interferon-gamma inducible Protein 10 (IP10) Biomarker Activity (AID 2283053). Conditions: primary human foreskin fibroblasts; actives raise or lower the signal. An outline of the steps:
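ELISA quantification of IP-10 after a 24 h chemical exposure of human dermal foreskin fibroblast primary cultures. Both increases and decreases versus DMSO fitted.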

Read-out in assay [3]: Urokinase-type plasminogen activator receptor (uPAR), PLAUR (gene 5329)
The assay can be described thus: BSK_CASM3C_uPAR: BioMAP Diversity Plus: CASM3C Assay for Urokinase-type plasminogen activator receptor (uPAR) Biomarker Activity (AID 2283054).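 Further: cell-surface uPAR protein level quantified by ELISA.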 Conditions: primary human coronary artery smooth muscle cells; actives raise or lower the signal.

Read-out in assay [4]: Vascular cell adhesion molecule 1 (VCAM1), VCAM1 (gene 7412)
The assay can be described thus: BSK_CASM3C_VCAM1: BioMAP Diversity Plus: CASM3C Assay for Vascular cell adhesion molecule 1 (VCAM1) Biomarker Activity (AID 2283055).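 Further: VCAM-1 protein level quantified by ELISA on the cells.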 Conditions: primary human coronary artery smooth muscle cells; actives raise or lower the signal.

Read-out in assay [5]: Collagen III, COL3A1 (gene 1281)
The assay can be described thus: BSK_hDFCGF_CollagenIII: BioMAP Diversity Plus: hDFCGF Assay for Collagen III Biomarker Activity (AID 2283056). Particulars: primary human foreskin fibroblasts; actives raise or lower the signal. An outline of the steps: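 ELISA readout of Collagen III in human dermal (foreskin) fibroblasts, taken 24 h post-treatment. Gain or loss relative to DMSO vehicle fitted in both directions.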

Read-out in assay [6]: Epidermal growth factor receptor (EGFR), EGFR (gene 1956)
The assay can be described thus: BSK_hDFCGF_EGFR: BioMAP Diversity Plus: hDFCGF Assay for Epidermal growth factor receptor (EGFR) Biomarker Activity (AID 2283057). Conditions: primary human foreskin fibroblasts; actives raise or lower the signal. An outline of the steps: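 EGFR levels by ELISA in human dermal fibroblast cultures, 24 h post-treatment, fitted bidirectionally versus DMSO. Parallel wells stained with sulforhodamine B to detect overt cytotoxicity.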

Read-out in assay [7]: Interleukin-8 (IL8), CXCL8 (gene 3576)
The assay can be described thus: BSK_hDFCGF_IL8: BioMAP Diversity Plus: hDFCGF Assay for Interleukin-8 (IL8) Biomarker Activity (AID 2283058). Conditions: primary human foreskin fibroblasts; actives raise or lower the signal. An outline of the steps:
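IL-8 levels read by ELISA at 24 hours after dosing human skin fibroblast cultures. Parallel SRB staining assessed overt cytotoxicity, and gain or loss of signal was fitted against DMSO control.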

Assay [8] in a line: BSK_hDFCGF_Proliferation: Cell Proliferation Assessment in the BioMAP Diversity Plus: hDFCGF Assay (AID 2283059).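 Further: curves fitted for both rise and fall of signal versus DMSO baseline.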 Conditions: primary human foreskin fibroblasts. An outline of the steps:
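Total protein read at 560 nm after 0.1% SRB staining of TCA-fixed human skin fibroblasts, […]. Activity is fitted in both directions relative to DMSO as baseline.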

Read-out in assay [9]: Macrophage colony-stimulating factor (MCSF), CSF1 (gene 1435)
The assay can be described thus: BSK_hDFCGF_MCSF: BioMAP Diversity Plus: hDFCGF Assay for Macrophage colony-stimulating factor (MCSF) Biomarker Activity (AID 2283060). Particulars: primary human foreskin fibroblasts; actives raise or lower the signal. An outline of the steps:
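M-CSF levels read by ELISA at 24 h post-dosing in human skin fibroblasts. Parallel cultures stained with SRB assessed cytotoxicity at the same time point; response fitted in both directions against the DMSO baseline.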

The nature of assay [10]: BSK_hDFCGF_SRB: Viability Assessment in the BioMAP Diversity Plus: hDFCGF Assay (AID 2283061).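 Further: cells exposed to compound for 24 h before the read.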 Conditions: primary human foreskin fibroblasts. An outline of the steps: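 Viability was read as total protein: after 10% TCA fixation, wells were stained with 0.1% sulforhodamine B and read at 560 nm. Primary human foreskin fibroblasts were dosed for 24 h, with bidirectional fitting versus DMSO.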

Where “and” joins values, the source holds several entries; their conditions need not be identical. Equal entries are not always repeated. Some structures have more than one record in an assay (separate samples or runs), and their calls can disagree. Calls of active or inactive are those of the source. How the source made its calls: active means hit-call score of the fitted dose curve at least 0.9, where 1 is the maximum; inactive means score below 0.9.

As to `CCN(CC)N=O`, the outcome in assay [1], in assay [2], in [3], in assay [4], in assay [5] and in assay [6] was inactive. Further, the outcome in assay [7], in assay [8], in assay [9] and in assay [10] was inactive.
For the compound `CCOc1cccc(C2(N3CCN(c4ccccc4)CC3)CCC(C)CC2)c1` (configuration not stated), the result in assay [1], in assay [2], in [3], in [4], in assay [5] and in assay [6] was inactive. Besides, the result in assay [7], in [8], in assay [9] and in assay [10] was inactive.
Regarding `O=C1CCCO1`, the outcome in [1], in assay [2], in [3], in assay [4], in assay [5] and in [6] was inactive. Moreover, the outcome in assay [7], in [8], in assay [9] and in assay [10] was inactive.
In the case of `O=Cc1ccco1`, the outcome in [1], in assay [2], in [3], in assay [4], in assay [5] and in [6] was inactive. Moreover, the outcome in assay [7], in [8], in assay [9] and in [10] was inactive.
For the compound `O=C(Oc1ccc(Br)cc1)N1CCN2CCC1CC2`, the result in assay [1], in assay [2], in assay [3], in assay [4], in assay [5] and in [6] was inactive. The outcome in [7], in assay [8], in assay [9] and in assay [10] was inactive.
For `c1ccc(N=Nc2ccccc2)cc1`, the result in assay [1], in assay [2], in assay [3], in assay [4], in [5] and in assay [6] was inactive. Also, the outcome in assay [7], in assay [8], in [9] and in assay [10] was inactive.
As for `Clc1ccccc1Cl`, the outcome in assay [1], in assay [2], in assay [3], in assay [4], in assay [5] and in [6] was inactive. For the same compound, the result in assay [7], in assay [8], in [9] and in assay [10] was inactive.
In the case of `CCNS(=O)(=O)C(F)(F)C(F)(F)C(F)(F)C(F)(F)C(F)(F)C(F)(F)C(F)(F)C(F)(F)F`, the outcome in assay [1], in assay [3], in assay [6] and in assay [7] was inactive. Also, the AC50 is 18 µM (active) and 20.9 µM (active) and 19.8 µM (active) in assay [2]; 9.52 µM (active) and 11.7 µM (active) and 5.95 µM (active) in assay [4]; 5.82 µM (active) and 18.6 µM (active) and 22 µM (active) in assay [5]; 31.3 µM (active) and 48.5 µM (active) in [6]; 55.1 µM (active) and 46.4 µM (active) in assay [7]; 17.5 µM (active) and 14.4 µM (active) and 19.4 µM (active) in assay [8]. Further, the AC50 is 17 µM (active) and 22.2 µM (active) and 28.5 µM (active) in assay [9]; 28.8 µM (active) and 44.8 µM (active) and 47.8 µM (active) in assay [10].
Regarding `N#CC(Br)Br`, the outcome in assay [1], in assay [2], in assay [3], in [4], in [5] and in [6] was inactive. For the same compound, the result in [7], in assay [8], in assay [9] and in [10] was inactive.
`Clc1ccc(Cl)c(Cl)c1`: the result in assay [1], in assay [2], in [3], in [4], in assay [5] and in assay [6] was inactive. The outcome in assay [7], in [8], in assay [9] and in [10] was inactive.
On to `CCCCC(CC)COC(=O)c1ccc(C(=O)OCC(CC)CCCC)c(C(=O)OCC(CC)CCCC)c1` (configuration not stated), for which the result in assay [1], in assay [2], in assay [3], in assay [4], in assay [5] and in assay [6] was inactive. Further, the outcome in assay [7], in assay [8], in [9] and in [10] was inactive.
On to `CN(C)c1ccc(C(=O)c2ccc(N(C)C)cc2)cc1`, for which the result in assay [1], in [2], in assay [3], in assay [4], in assay [5] and in assay [6] was inactive. Moreover, the outcome in assay [7], in [9] and in [10] was inactive. In assay [8], the AC50 was 1.56 µM (active).
Turning to `COC(=O)Nc1nc2ccccc2[nH]1`, the result in [1], in [2], in assay [4], in assay [5], in [6] and in assay [7] was inactive. The outcome in assay [9] and in assay [10] was inactive. Further, the figures for the AC50 in assay [3] and in assay [8] were 9.38 µM (active) and 0.224 µM (active), respectively.
As to `O=[N+]([O-])C(Br)(CO)CO`, the result in [1] and in assay [3] was inactive. The AC50 in [2] is 28.5 µM (active); in assay [4] it was 28.1 µM (active); in assay [5], 36.7 µM (active); in assay [6], 36.4 µM (active); in assay [7], 37.2 µM (active); in assay [8] it was 2.66 µM (active). Also, the AC50 in [9] was 26.6 µM (active); in assay [10], 30.5 µM (active).
`Nc1ccc(Cl)cc1N`: the result in [1], in assay [2], in assay [3], in [5], in assay [6] and in [7] was inactive. In addition, the outcome in assay [10] was inactive. For the same compound, the AC50 in [4] was 3.97 µM (active); in assay [8], 11.2 µM (active); in [9] it was 6.73 µM (active).
For the compound `CCC[CH2][Sn]([Cl])([CH2]CCC)[CH2]CCC`, the half-maximal activity concentration (AC50) in assay [1] was 0.148 µM (active); in assay [2] it was 0.259 µM (active); in assay [3], 0.406 µM (active); in assay [4], 0.148 µM (active); in assay [5] it was 0.316 µM (active); in assay [7], 0.287 µM (active). The AC50 in assay [8], in assay [9] and in [10] was 0.148 µM (active) in each case. The outcome in [6] was inactive.
As for `COc1cc(C=O)cc2c1[C@H](COC(N)=O)[C@]1(OC(C)=O)ON2C[C@H]2[C@@H]1N2C(C)=O`, the AC50 was 4.87 µM (active) in assay [1]; 1.19 µM (active) in assay [2]; 2.21 µM (active) in [3]; 4.5 µM (active) in assay [4]; 0.788 µM (active) in assay [5]; 0.0312 µM (active) in [6]. The concentration at half-maximal activity (AC50) in assay [7] is 2.73 µM (active); in assay [8], 0.0312 µM (active); in assay [9] it was 1.08 µM (active); in assay [10], 2.45 µM (active).
Consider `O=C(Nc1ccccc1)c1ccccc1I`, for which the result in assay [1], in assay [2], in [3], in assay [4], in assay [5] and in assay [6] was inactive. The outcome in assay [7], in assay [8], in assay [9] and in [10] was inactive.
Turning to `OCCCBr`, the outcome in [1], in [2], in assay [3], in assay [4], in assay [5] and in assay [6] was inactive. The outcome in [7], in assay [8], in [9] and in assay [10] was inactive.
Consider `Oc1ccc2ccc3cccc4ccc1c2c34`, for which the result in assay [1], in assay [4], in assay [6] and in [7] was inactive. Also, the AC50 in assay [2] is 10.3 µM (active); in [3], 27 µM (active); in [5], 14.6 µM (active); in assay [8] it was 3.17 µM (active); in [9] it was 10.4 µM (active); in assay [10] it was 20 µM (active).

The record behind these values is PubChem BioAssay (EPA / NIEHS).
